Screening data from PubChem BioAssay.
A selection: hits, their analogues and other compounds. The true share with any hit is near 1.6%.
KCNQ2 inh: KCNQ2 (rat) channel inhibition | CHO-K1 KCNQ2, FluxOR thallium flux, 20 min; stronger effect = lower value | O88943 | hit rate 1.1% among 310,000 | B-score at 10 µM;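 active = fluorescence ratio B-score at most minus 3 library SDs, with starting brightness B-score within 2 library SDs, cut at about -5.5 in these data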
KCNQ2 enhance: enhances the rat KCNQ2 potassium channel | O88943 | CHO-K1 KCNQ2, FluxOR thallium flux fluorescence; stronger effect = higher value | B-score at 10 µM | AID 2239 | hit rate 0.54% among 310,000;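 active = fluorescence ratio B-score at least 3 SD of library B-scores, with initial fluorescence B-score within 3 of them, cut at about 5.3 in these data; same plate scores as AID 2156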;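 note: B-score of peak minus minimum over baseline fluorescence ratio after K+ and Tl+ stimulus; positive B-score means potentiation of KCNQ2 with more thallium influx and brighter signal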
Large screens that a line does not name were inactive.

O=C(NNC(=O)c1ccc2ncccc2c1)c1ccc(Cl)cc1	KCNQ2 enhance 8.05
COc1ccc(-c2oc3cccnc3c2-c2ccc(OC)nc2)cc1	none (no result: KCNQ2 enhance)
Cc1ccc(-c2cc(C(=O)NCCCN3CCOCC3)c3ccccc3n2)cc1	none
CCOc1cc(N2CCCC2)ccc1[N+](=O)[O-]	none
COc1ccc(-c2cnc(SCC(=O)Nc3nc(C(C)(C)C)cs3)n2Cc2ccco2)cc1	KCNQ2 inh -8.3
CCN(CC)S(=O)(=O)c1ccc(N(C)C)c(NC(=O)CSCc2c(C)noc2C)c1	none
COc1ccc(/C=C2\SC(=S)N(N3CCOCC3)C2=O)c(OC)c1	none (no result: KCNQ2 enhance)
CCN(CC)CCCn1c2c(c(SCC(=O)Nc3ccc4c(c3)OCCO4)nc1=O)CCC2	none
O=C(CN1C(=O)NC2(CCCC2)C1=O)Nc1nc2ccc(F)cc2s1	none
Cc1[nH]c(C)c(S(=O)(=O)NCc2ccc(F)cc2)c1C(=O)N1CCCC1	none (no result: KCNQ2 enhance)
CCNc1ccc(Br)cc(C(=O)/C=C/c2ccc(Cl)cc2Cl)c1=O	KCNQ2 inh -5.8
Cc1ccc(NC(=O)c2cc(-c3ccccc3)nn2-c2ccccc2)cc1	KCNQ2 inh -5.73
OC(CNCC1CCCO1)COc1ccc(OCC(O)CNCC2CCCO2)cc1 (stereo not given)	none
CCOC(=O)Cc1csc(NC(=S)NC(=O)c2ccccc2)n1	none (no result: KCNQ2 enhance)
FC(F)(F)c1ccc(NC(=S)NCc2ccccc2)cc1	none (no result: KCNQ2 enhance)
CCN(CC)S(=O)(=O)c1cc(-c2nnc(-c3ccc(Br)cc3)o2)ccc1Cl	KCNQ2 inh -6.1
O=C(c1ccco1)N1CCN(C(=O)c2ccc(COc3ccc4c(c3)CCC4)o2)CC1	none (no result: KCNQ2 enhance)
CCOC(=O)c1c(C)n(-c2ccc(C)cc2)c2ccc(OCC(O)CNCC3CCCO3)cc12 (stereo not given)	KCNQ2 inh -6.3
O=C(c1ccc2ccccc2c1)N1CCN(c2ccc([N+](=O)[O-])c(N3CCOCC3)c2)CC1	none (no result: KCNQ2 enhance)
Cc1ccc(NC(=O)Nc2ccon2)cc1Cl	none
Cc1ccc(NC2CCCN(C(=O)CCC3=NNC(=O)CC3)C2)cc1C (stereo not given)	none
O=C(Cc1ccc(Cl)c(Cl)c1)Nc1cccc(S(=O)(=O)N2CCOCC2)c1	none
Cc1occc1-c1nnc(SCC(=O)Nc2ccccc2-c2ccccc2)n1C	none
Cc1cc2c(=O)n(C)c(SCC(=O)Nc3cccc(F)c3)nc2s1	none
COc1ccccc1OCC(=O)Nc1ccccc1C(=O)N1CCCC1	none
COc1ccccc1N(C(=O)CNC(=O)c1ccco1)C(C(=O)NCC1CCCO1)c1ccccc1 (stereo not given)	none (no result: KCNQ2 enhance)
O=C(Cc1ccccc1)Nc1ccc(N2CCCC2)cc1	none
O=C(CSc1nnc(NC(=O)C2CC2)s1)Nc1ccc2c(c1)OCCO2	none
Cc1cc(C)cc(S(=O)(=O)c2cn(C)c3cc(N4CCN(C)CC4)c(F)cc3c2=O)c1	none (no result: KCNQ2 enhance)
OC[C@@H](O)[C@@H](O)[C@H](O)[C@H](O)CO	none
CC(C)CC1(C(=O)NCCc2c[nH]c3ccccc23)C=CCN1C(=O)c1ccccc1 (stereo not given)	KCNQ2 inh -6.39
CCC(=O)N(CCC1(c2ccccc2OC)CCOC(C(C)C)C1)Cc1ccco1 (stereo not given)	KCNQ2 inh -5.83
O=C(NNC(=O)c1cc(-c2ccccc2)nc2ccccc12)Nc1cccc(Cl)c1	KCNQ2 inh -6.34
COc1ccc(CNC(=O)C(C#N)c2nc3ccccc3nc2N2CCCC2)cc1 (stereo not given)	none (no result: KCNQ2 enhance)
Cc1cc(=O)c2cc(Br)ccc2n1CC(=O)NCc1ccccc1	KCNQ2 inh -8.3
Cc1nc(C)n(C(C)CNC(=O)c2ccco2)n1 (stereo not given)	none
O=C(Nc1nc(-c2ccccc2)cs1)c1ccc(N2CCOCC2)c([N+](=O)[O-])c1	KCNQ2 inh -7.8
Cc1nc2ccccc2c(=O)n1-c1cccc(NC(=O)c2cccs2)c1	none
C=CCn1c(=S)[nH]c2cc(-c3ccccc3)sc2c1=O	none
Cc1ccc(OCC(=O)NCCNC(=O)c2cnccn2)cc1C	none
O=C(NCC(c1cccs1)N1CCc2ccccc21)c1ccccc1 (stereo not given)	none (no result: KCNQ2 enhance)
O=C(Nc1ccccc1)c1ccc2nc(-c3ccco3)c(-c3ccco3)nc2c1	KCNQ2 inh -6.49
O=C1c2ccsc2SCCN1Cc1c(Cl)cccc1Cl	KCNQ2 inh -6.65
C=CCn1c(=O)c(C(=O)Nc2ccccc2O)c(O)c2ccccc21	none (no result: KCNQ2 enhance)
Cc1onc(-c2ccc3c(c2)OCO3)c1-c1ccc2[nH]ccc2c1	KCNQ2 inh -7.89
Cc1cc(NC(=O)c2cn(C3CCCCC3)c(=O)c3c2c2ccccc2n3C)no1	KCNQ2 inh -5.8
O=c1ccc(Cl)n[nH]1	none
Cc1ccc(NC(=O)C(=O)NNC(=O)c2ccccc2C)cc1Cl	KCNQ2 enhance 12
CC(=O)C(Cc1ccccc1)NC(=O)CCl (stereo not given)	none (no result: KCNQ2 enhance)
CC(Oc1ccc(Br)cc1)c1nc2c3ccccc3nc(=S)n2[nH]1 (stereo not given)	KCNQ2 enhance 5.4
COc1ccc([N+](=O)[O-])cc1/C=N/NC(=O)CNC(=O)c1cccc(F)c1	none (no result: KCNQ2 enhance)
